Results as given in PubChem BioAssay (EPA / NIEHS).
More than one record can exist for a structure, and the calls need not agree. Active and inactive are the calls of the source. How the source made its calls: active means hit-call score of the fitted dose curve at least 0.9, where 1 is the maximum; inactive means score below 0.9.

Target: CCAAT/enhancer-binding protein beta (Homo sapiens) (UniProt P17676)
Experiment: ATG_C_EBP_CIS: Attagene CIS-FACTORIAL HepG2 Assay for human CCAAT/Enhancer Binding Protein (C/EBP) beta (AID 2282927)
Conditions: HepG2 Attagene cis-factorial transcription factor reporter; actives raise or lower the signal
Experimental: ATG_CIS is a cell-based, multiplexed-readout assay that uses HepG2, a human liver cell line, with measurements taken at 24 hours after chemical dosing in a 24-well plate.ATG_C_EBP_CIS is one of 52 assay component(s) measured or calculated from the ATG_CIS assay. It is designed to make measurements of mRNA induction, a form of inducible reporter, as detected with fluorescence intensity signals by Reverse transcription polymerase chain reaction (RT-PCR) and Capillary electrophoresis technology.Data from the assay component ATG_C_EBP_CIS was analyzed into 1 assay endpoint. This assay endpoint, ATG_C_EBP_CIS, was analyzed with bidirectional fitting relative to DMSO as the negative control and baseline of activity. Using a type of inducible reporter, measures of mRNA for gain or loss-of-signal activity can be used to understand the reporter gene at the transcription factor-level as they relate to the gene CEBPB. Furthermore, this assay endpoint can be referred to as a primary readout, because this assay has produced multiple assay endpoints where this one serves a reporter gene function. To generalize the intended target to other relatable targets, this assay endpoint is annotated to the dna binding intended target family, where the subfamily is basic leucine zipper.
Human liver HepG2 cells are transiently transfected with multiple reporter transcription units (MRTUs) in 6-well plates using FuGene 6 reagent (Roche; 3 ml FuGene/1 mg DNA). The MRTU constructs are regulated by a cis-regulating element (promoter). […] A major difference between the CIS and TRANS system is that in CIS activities of endogenous TFs are measured, whereas the TRANS assay evaluates changes in activities of exogenous, chimeric NR-Gal4 proteins. […] At the end of 24 hour incubation, total RNA was isolated using TriZol reagent (Invitrogen). The isolated RNA is then reverse-transcribed using oligo(dT) primer and Mo-MLV reverse transcriptase (Invitrogen) with DNAse I (Ambion) treatment for 30 min. The one-tenth of the produced cDNA was amplified by PCR using Taq DNA polymerase (Invitrogen) and two reporter sequence-specific primers. The PCR products were fluorescently labeled by primer extension with 6-arboxyfluorescein (6-FAM) 5'-labeled reporter sequence-specific primer (2 min at 95 C, 20 s at 68 C and 10 min at 72 C) and these products were digested with 5U of HpaI (New England Biolabs) for 2h at 37 C. The fragments were purified using Qiaquick PCR columns (Qiagen), analyzed on an ABI 3130xL genetic analyzer (Applied Biosystems) with peak positions identified by using a set of X-rhodamine (ROX)-labeled MapMarker1000 molecular weight standards (BioVentures). The raw capillary electrophoresis data was processed using Attagraph software (Attagene).

Sequence of CCAAT/enhancer-binding protein beta (Homo sapiens) (P17676 whole entry, looked up): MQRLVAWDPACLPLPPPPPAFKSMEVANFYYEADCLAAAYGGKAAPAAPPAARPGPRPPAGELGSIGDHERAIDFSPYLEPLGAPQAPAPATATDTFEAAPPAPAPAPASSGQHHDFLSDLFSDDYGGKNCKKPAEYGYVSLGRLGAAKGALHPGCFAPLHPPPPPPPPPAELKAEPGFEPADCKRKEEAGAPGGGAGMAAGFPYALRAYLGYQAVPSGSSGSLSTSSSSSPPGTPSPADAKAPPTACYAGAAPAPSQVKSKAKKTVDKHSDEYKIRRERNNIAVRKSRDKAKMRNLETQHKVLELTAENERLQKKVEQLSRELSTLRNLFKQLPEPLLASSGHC

| SMILES | outcome | AC50 |
| --- | --- | --- |
| O=C(O)COc1ccc(Cl)cc1Cl | inactive |  |
| O=S(=O)(O)C(F)(F)C(F)(F)C(F)(F)C(F)(F)C(F)(F)C(F)(F)C(F)(F)C(F)(F)F | inactive |  |
| Cc1[nH]c(=O)n(C(C)(C)C)c(=O)c1Cl |  | 31.3 µM (active) |
| COC(=O)c1ccccc1CS(=O)(=O)NC(=O)Nc1nc(OC)cc(OC)n1 | inactive |  |
| OCCOc1ccccc1 | inactive |  |
| C#CCN1C(=O)COc2cc(F)c(N3C(=O)C4=C(CCCC4)C3=O)cc21 | inactive |  |
| CNC(=O)Oc1ccccc1OC(C)C | inactive |  |
| CCOCN(C(=O)CCl)c1c(C)cccc1CC | inactive |  |
| CCS(=O)(=O)c1cccnc1S(=O)(=O)NC(=O)Nc1nc(OC)cc(OC)n1 | inactive |  |
| COc1nn(CSP(=S)(OC)OC)c(=O)s1 | inactive |  |
| COP(=S)(OC)Oc1ccc([N+](=O)[O-])cc1 | inactive |  |
| CCOc1nc(NC)nc(NC(=O)NS(=O)(=O)c2ccccc2C(=O)OC)n1 | inactive |  |
| CC(C)N(C(=O)COc1nnc(C(F)(F)F)s1)c1ccc(F)cc1 | inactive |  |
| C[C@H]1[C@H](c2ccc(Cl)cc2)SC(=O)N1C(=O)NC1CCCCC1 | inactive |  |
| COC(=O)c1ccccc1S(=O)(=O)NC(=O)N(C)c1nc(C)nc(OC)n1 | inactive |  |
| CC1(C)C(C=C(Cl)Cl)C1C(=O)OC(C#N)c1ccc(F)c(Oc2ccccc2)c1 (stereo not given) | inactive |  |
| CC[C@H](C)[C@H]1O[C@]2(C=C[C@@H]1C)C[C@@H]1C[C@@H](C/C=C(\C)[C@@H](O[C@H]3C[C@H](OC)[C@@H](O[C@H]4C[C@H](OC)[C@@H](O)[C@H](C)O4)[C@H](C)O3)[C@@H](C)/C=C/C=C3\CO[C@@H]4[C@H](O)C(C)=C[C@@H](C(=O)O1)[C@]34O)O2 (tested in a mixture with another compound) | inactive |  |
| CCC(C)Nc1c([N+](=O)[O-])cc(C(C)(C)C)cc1[N+](=O)[O-] (stereo not given) | inactive |  |

| SMILES | outcome | AC50 |
| --- | --- | --- |
| COC(=O)c1ccccc1S(=O)(=O)NC(=O)Nc1nc(C)nc(OC)n1 | inactive |  |
| Oc1cc(Cl)ccc1Oc1ccc(Cl)cc1Cl | inactive | 20.5 µM (active) |
| ClC1C(Cl)C(Cl)C(Cl)C(Cl)C1Cl (stereo not given) | inactive | 61.8 µM (active) |
| CCCN(CCC)c1c([N+](=O)[O-])cc(C(F)(F)F)cc1[N+](=O)[O-] |  | 2.59 µM (active) |
| CC(C)(C)C(O)/C(=C\c1ccc(Cl)cc1Cl)n1cncn1 (stereo not given) | inactive |  |
| O=[N+]([O-])/N=C1\NCCN1Cc1ccc(Cl)nc1 | inactive |  |
| Oc1ccc(Cl)cc1Cc1ccccc1 | inactive | 8.76 µM (active) |
| N#CN | inactive |  |
| CCC(C)(C)C(=O)OC1=C(c2ccc(Cl)cc2Cl)C(=O)OC12CCCCC2 | inactive |  |
| N#Cc1c(Cl)c(Cl)c(Cl)c(C#N)c1Cl | inactive |  |
| CCc1ccc(C(=O)NN(C(=O)c2cc(C)cc(C)c2)C(C)(C)C)cc1 | inactive |  |
| COP(=O)(OC)OC=C(Cl)Cl | inactive |  |
| CC(C)(C)C(O)C(Oc1ccc(Cl)cc1)n1cncn1 (stereo not given) | inactive | 7.06 µM (active) |
| O=[N+]([O-])c1c(Cl)c(Cl)c(Cl)c(Cl)c1Cl | inactive |  |
| CCC(C)(NC(=O)c1cc(Cl)c(C)c(Cl)c1)C(=O)CCl (stereo not given) | inactive |  |
| CCOC1Oc2ccc(OS(C)(=O)=O)cc2C1(C)C (stereo not given) |  | 14.5 µM (active) |
| CCCN(CCOc1c(Cl)cc(Cl)cc1Cl)C(=O)n1ccnc1 | inactive |  |
| COc1cc(OC)nc(NC(=O)NS(=O)(=O)c2cc(NC=O)ccc2C(=O)N(C)C)n1 |  | 13.3 µM (active) |
